SMILES strings stand for the structures. Activity calls are given as the source filed them. Calls follow the shape of the dose curve; as a rule, active = well fitted curve in the direction sought with a large enough effect; inactive = no such curve, though single readings can be large or run the other way.

The nature of this assay: Retest of LOPAC molecules that induce DNA re-replication in SW480 adenocarcinoma cells. Particulars: Hoechst DNA content imaging, 48 h; series mostly up to 45.1 µM. From the text:
NIH Molecular Libraries Probe Production Network [MLPCN] NIH Chemical Genomics Center [NCGC] MLPCN Grant: Fast Track K99 CA136555 Assay Provider: Melvin DePamphilis, NICHD, NIH Assay Overview Eukaryotic cells normally restrict genome duplication to once per cell division. When this process is aberrant, DNA re-replication occurs when cells reinitiate DNA replication before the first round of replication is complete. DNA re-replication induces the DNA damage response, arrests cell proliferation, and triggers apoptosis. The cell cycle components cyclin A, Cdt-1, Cdc6 and geminin are critical regulators of this process and their misregulation results in DNA re-replication in normal and cancer cells. To identify compounds that induce re-replication in normal cells, an image-based assay was used to measure DNA content of nuclei, as detected by the fluorescent DNA binding dye, Hoechst. Cell nuclei were imaged by a fluorescence scanning plate imager and compounds that induce DNA re-replication were identified by the increase of nuclei with elevated fluorescence intensity.
Assay Protocol Summary For screening, 250 cells in 5 uL/well were dispensed into black clear 1536-well plates (Aurora) using a solenoid-based dispenser. Following transfer of 23 nL compound or DMSO vehicle by a pin tool, the plates were incubated 48 hr at 37 C and 5% CO2. After addition of 1 uL/well Hoescht stain, the plates were incubated 40 min at 37 C, 5% CO2 and total intensity of fluorescent objects (nuclei) were enumerated by an Acumen Explorer Ex3 (TTP LabTech) fluorescence scanning plate imager (405 nm excitation, 500-530 nm emission). Keywords: NIH Roadmap, MLPCN, MLI, MLSMR, qHTS, NCGC, DNA replication, cancer
Consider `CC(=O)O[C@H]1C(=O)[C@@]2(C)C([C@H](OC(=O)c3ccccc3)[C@]3(O)C[C@H](OC(=O)[C@H](O)[C@@H](NC(=O)c4ccccc4)c4ccccc4)C(C)=C1C3(C)C)[C@]1(OC(C)=O)CO[C@@H]1C[C@@H]2O` (stereo not given in full), for which the Potency was 0.169 µM (active). On to `O=c1cc(-c2ccccc2)[nH]c2nc(Cl)ccc12`, for which the Potency was 1.69 µM (active).

As to `COc1cc2c(cc1O)CC[C@@H]1[C@@H]2CC[C@]2(C)[C@@H](O)CC[C@@H]12`, the Potency is 6.73 µM (active).

As for `CCCCCCN(CCCCCC)C(=O)Cc1c(-c2ccc(F)cc2)[nH]c2ccccc12`, the Potency entry is “inactive”. For the compound `C[C@@H](Oc1ccc(Oc2cnc3ccc(Cl)cc3n2)cc1)C(=O)O`, the Potency result was “inactive”.

The record behind these values is PubChem BioAssay AID493165 (National Center for Advancing Translational Sciences (NCATS), 2011).
